# Rows were chosen to be rich in hits. Some 28% of all compounds tested hit in one or more screens of this group.
# CYP2C9 inhib – inhibitors of human CYP2C9; 20% of 96,000 active; CYP2C9 Supersomes, luciferin-H conversion, luminescence; P11712; inhibition, % at 5 µM; AID 777;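 active means blocking of liver enzyme CYP2C9 beyond about 50% at 5 µM, limit read from the data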
# Target sequence (P11712 whole entry, looked up): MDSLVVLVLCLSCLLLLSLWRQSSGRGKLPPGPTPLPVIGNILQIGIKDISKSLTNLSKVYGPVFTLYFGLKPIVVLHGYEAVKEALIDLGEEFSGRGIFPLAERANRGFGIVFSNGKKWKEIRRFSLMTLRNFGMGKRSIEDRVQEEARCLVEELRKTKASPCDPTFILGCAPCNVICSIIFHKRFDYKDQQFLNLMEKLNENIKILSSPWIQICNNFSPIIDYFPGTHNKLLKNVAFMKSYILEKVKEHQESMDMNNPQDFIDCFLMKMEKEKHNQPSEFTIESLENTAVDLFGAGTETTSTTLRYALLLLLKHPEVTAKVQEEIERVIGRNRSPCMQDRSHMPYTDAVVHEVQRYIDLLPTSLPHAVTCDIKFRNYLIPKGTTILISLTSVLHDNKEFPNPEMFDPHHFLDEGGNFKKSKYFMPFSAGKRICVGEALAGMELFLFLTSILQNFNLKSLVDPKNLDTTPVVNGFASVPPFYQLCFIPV
# CYP2C19 inhib – human CYP2C19 inhibition | P33261 | CYP2C19 Supersomes, luciferin-H EGE luminescence, 30 min | inhibition, % at 5 µM | 21% of 96,000 active | AID 778;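 active means CYP2C19 inhibition above a set limit at 5 µM in the primary screen, cut at about 50% in these data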;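 further: plate controls were negative control wells for no effect and 2.5 mM tranylcypromine positive control for full effect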
# CYP2C19 activ – activators of human cytochrome P450 2C19. P33261. recombinant CYP2C19, luciferin-H EGE luminescence; hits give high values; 0 = fully inhibited enzyme, 1 = untreated enzyme. activation factor at 5 µM. 96,000 tested, under 10 active. AID 1025;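 active means activation factor of at least 2 at 5 µM in the primary screen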;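 further: 0 = wells with 2.5 mM tranylcypromine and 1 = vehicle-only wells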
# PTK2B oligo ant – antagonists of human Pyk2 oligomerization; Q14289; Q293 cells, Pyk2 FERM NanoBiT luminescence; hits give low values; z-score (the deposit names both 25 µM and 10 µM); 0.83% of 99,000 active; AID 1347419;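 active means Z-score of -3 or lower, scaled per plate to the spread of control and sample wells; inactive means z-score above -3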;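 further: negative z-score means lost luminescence so less FERM oligomerization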
# CYP2C9 act – CYP2C9 (human) activation. activation factor at 5 µM. P11712. recombinant CYP2C9, luciferin-H conversion, luminescence; hits give high values; factor 1 = untreated enzyme, 0 = blocked. 1.4% of 96,000 active. AID 1024;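 active means activation factor of 2 or more for CYP2C9 at a 5 µM dose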;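 further: 0 = sulfaphenazole-blocked wells and 1 = vehicle-only wells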
# * = called active by the depositor; / = not tested or not shown.
SMILES,CYP2C9 inhib,CYP2C19 inhib,CYP2C19 activ,PTK2B oligo ant,CYP2C9 act
CC(=NC1CCCCC1)C1=C(O)c2ccccc2C1=O,86*,87*,0.1,-1.1,0.1
Cc1cc2nc(-c3ccco3)cc(C(F)(F)F)n2n1,1,12,0.9,/,1
O=C(CC(=O)N/N=C\c1c(Cl)cccc1Cl)NCc1ccccc1,41,86*,0.1,0.13,0.6
COc1ccc(OC)c(S(=O)(=O)n2cccn2)c1,-23,5,0.9,-0.02,1.2
S=c1[nH]nc(-c2ccco2)n1Cc1ccccc1,50*,38,0.6,0.61,0.5
O=C(NCCc1ccncc1)c1ccccc1F,57*,81*,0.2,-0.33,0.4
S=C1NCCOCCOCCOCCOCCNC(=S)NCCOCCOCCOCCOCCN1,/,/,/,-0.6,/
CCNC(=O)N1C(=O)C2(OCCO2)c2ccccc21,2,3,1,0.21,1
CC(=O)NC(CC(=O)Nc1cccc(S(=O)(=O)N2CCCCC2)c1)c1ccccc1 (stereo not drawn),38,8,0.9,0.87,0.6
O=C(c1ccco1)c1cn(CC(=O)N2CCCCC2)c2ccccc12,34,27,0.7,0.23,0.7
O=c1c(/C=N/O)c(Nc2ccccc2)nc2ccccn12,50*,20,0.8,-0.85,0.5
O=C(NCc1ccc(F)cc1)C1C2C=CC3(CN(Cc4cccnc4)C(=O)C13)O2 (stereo not drawn),-4,0,1,0.36,1
O=C1CC(C(F)(F)C(F)(F)C(F)(F)C(F)F)=Nc2ccccc2N1,20,60*,0.4,-0.81,0.8
COc1ccc(C(=O)CCC(=O)O)cc1,0,2,1,/,1
COc1cc2c(cc1OC)C(c1ccc(-c3ccccc3Cl)o1)=NCC2,62*,32,0.7,-0.29,0.4
CCC(C)NC(=O)C1CCN(S(=O)(=O)c2ccc(OC)cc2)CC1 (stereo not drawn),-14,19,0.8,1.8,1.1
O=C(CN1CCN(Cc2ccccc2Cl)C1=O)N1CCCCCC1,-47,59*,0.4,0.13,1.5
CN1CCN(C(=O)CC23CC4CC(CC(C4)C2)C3)CC1,-20,42,0.6,0.01,1.2
COc1ccc(-c2nnc(SCC(=O)Nc3ccccc3)n2C)cc1,20,11,0.9,-0.08,0.8
CCOC(=O)CC(=O)CSc1nc2sc(C)cc2c(=O)n1Cc1ccco1,43,12,0.9,0.22,0.6
CC1CCN(c2nc3ccc(C(=O)N4CCN(Cc5ccccc5)CC4)cc3s2)CC1,37,60*,0.4,/,0.6
COc1ccc(C2CC(c3ccc(Br)cc3)Nc3nc(N)nn32)cc1 (stereo not drawn),51*,22,0.8,-0.77,0.5
CC(C)CC(c1nnnn1CCc1ccccc1)N1CCC(C(N)=O)CC1 (stereo not drawn),/,/,/,0.7,/
O=C(NCc1ccco1)c1cnn2c(C(F)(F)F)cc(-c3cccs3)nc12,51*,34,0.7,-0.66,0.5
COc1ccc(C(=O)CSc2nnc(-c3cc(C)cc(C)c3)o2)cc1,-13,62*,0.4,0.94,1.1
SMILES,CYP2C9 inhib,CYP2C19 inhib,CYP2C19 activ,PTK2B oligo ant,CYP2C9 act
Cc1ccc(C(C(=O)NCCc2ccccc2)N(C(=O)c2csnn2)C2CC2)o1 (stereo not drawn),23,40,0.6,0.59,0.8
CCCCNC(=O)CN(c1cccc(Br)c1)S(C)(=O)=O,/,/,/,0.44,/
OCC(CO)(CO)n1cnnn1,23,5,0.9,0.69,0.8
CCC(C)[C@@H](NC(=O)OC(C)(C)C)c1nnc(S(=O)(=O)Cc2cccc(C)c2)o1 (stereo partly drawn),17,22,0.8,-1.9,0.8
COc1ccc2cc3cc(C(=O)NCC4COc5ccccc5O4)oc3nc2c1 (stereo not drawn),12,-15,1.2,-1.1,0.9
Cc1cc(C)c(NS(=O)(=O)c2ccc(Cl)c(C(=O)O)c2)c(C)c1,61*,1,1,0.38,0.4
Cn1nc(-c2ccc(OCC(N)=O)cc2)c2ccccc2c1=O,61*,-11,1.1,0.83,0.4
COc1ccc(CN=C2NC(=O)CC(C(=O)Nc3cc(C)cc(C)c3)S2)cc1 (stereo not drawn),/,/,/,0.14,/
CCN(CC(=O)Nc1ccc2c(c1)OCCO2)Cc1cc(=O)oc2c(C)c(C)ccc12,84*,92*,0.1,-0.6,0.2
COC(=O)c1cc[n+](CC(=O)c2ccccc2)cc1,-1,-6,1.1,-0.63,1
O=C(Cc1ccccc1)NCC(=O)OCC(=O)c1cccs1,18,3,1,-0.16,0.8
O=C(CSc1nc2ccccc2c(=O)[nH]1)Nc1ccc(S(=O)(=O)N2CCCC2)cc1,96*,32,0.7,0.02,0
C/C(=N\O)C(=O)OC1CC(C)CCC1C(C)C (stereo not drawn),96*,96*,0,-0.61,0
CCOC(=O)c1cc2sc(C)cc2n1CCCN1C(=O)c2ccccc2C1=O,57*,14,0.9,-0.25,0.4
COc1ccc(CCn2c(C)cc(C(=O)CSc3nnnn3-c3ccccc3)c2C)cc1,-140,16,0.8,0.39,2.4*
Cc1ccc(OCCCC(=O)Nc2ccc(Br)cc2)cc1,36,24,0.8,0.55,0.6
COc1cccc(C(=O)CSc2nnc(CNS(C)(=O)=O)n2-c2ccc(C)cc2)c1,39,33,0.7,1.2,0.6
O=C(COC(=O)c1cccc2ccccc12)Nc1ncc(C(F)(F)F)cc1Cl,24,42,0.6,0.99,0.8
COc1cc(S(=O)(=O)N2CCN(C)CC2)ccc1Cl,/,/,/,-0.12,/
Cc1ccc(S(=O)(=O)N(CC(=O)NCCSCc2ccco2)c2cc(C)ccc2C)cc1,/,/,/,-0.49,/
CC(=O)NC1=NN(C(C)=O)C(c2cccs2)S1 (stereo not drawn),/,/,/,-0.18,/
N#CC1(c2ccc(NC(=O)c3ccccc3)cc2)CCCC1,-12,-12,1.1,-0.43,1.1
CCOC(=O)c1c(NC(=O)c2ccco2)sc2c1CCCC2,56*,14,0.9,-0.68,0.4
Cc1cccc(NC(=O)c2cccc(NS(=O)(=O)c3ccc(Cl)cc3)c2)c1,97*,99*,0,1.5,0
CCOC(=O)N1CCN(c2ncnc3c2oc2nc(C(C)C)c4c(c23)CCC4)CC1,65*,86*,0.1,0.06,0.4

# Screening data (PubChem)
